Screens deposited in PubChem BioAssay by National Center for Advancing Translational Sciences (NCATS).
TDP1 cell CPT: DT40-hTDP1 cell growth loss with CPT; 420,000 tested, 12% active; Potency, µM (titrated, usually from 46.2 µM), hits mostly inhibitors; AID 686979; chicken DT40 Tdp1-/-;hTDP1 cells + 20 nM CPT, ATP luminescence, 48 h; note: nearly all actives have a fitted effect of over 55% in size
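Chicken DT40 Tdp1-/- cells stably complemented with human TDP1 were seeded at 400 cells/well in medium containing 20 nM camptothecin, exposed to pin-transferred compounds, and grown at 37 °C for at least 48 hr. Viability was read as ATP luminescence.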
IL1B secr inh: inhibitors of inflammasome signaling (IL-1 beta secretion). 360,000 tested, 4.7% active. activity change, % at 57.5 µM. THP-1 LPS/ATP IL-1B secretion, AlphaLISA, 16 h; hits give low values; in the data active = activity change below about -50%; inconclusive = mostly about -30% to -49%
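Secreted IL-1B measured by AlphaLISA bead assay after 16 h compound exposure of THP-1 cells; compounds (final up to 57.5 uM) added 1 h before LPS (250 ng/mL) and ATP (1.25 mM) stimulation; lower signal means less secretion.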
HT1080 IDH1KD tx: toxicity to HT-1080 IDH1 knockdown cells (counter line). HT-1080 IDH1 knockdown viability, ATP luminescence, 48 h. Potency, µM (series often up to 46.1 µM), hits mostly cytotoxic. 360,000 tested, 2% active
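HT-1080-IDH1KD cells (IDH1 knocked down), 750/well in RPMI with 5% FBS, treated with compound 48 h at 37 degrees C. Viability by CellTiter-Glo luminescence, normalised to DMSO and no-cell wells; concentration-response curves classed.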
TDP1 cell noCPT: qHTS for Inhibitors of human tyrosyl-DNA phosphodiesterase 1 (TDP1): qHTS in cells in absence of CPT | DT40 Tdp1-/- hTDP1 cells, no CPT, ATP luminescence, 48 h | 420,000 tested, 15% active | Potency, µM (titrated, usually from 46.2 µM), hits mostly inhibitors | AID 686978, 2013; note: nearly all actives have a fitted effect of over 55% in size
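Seeded 400 DT40-hTDP1 cells/well (vehicle DMSO, no 20 nM CPT); pinned compounds; ≥48 hr at 37 °C; CellTiter-Glo luminescence as viability measure.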
HT1080-NT tox: kills 2HG-producing HT-1080-NT fibrosarcoma cells. AID 686970. HT-1080-NT fibrosarcoma viability, CellTiter-Glo ATP luminescence, 48 h. 360,000 tested, 1.6% active. Potency, µM (titrated, usually from 46.1 µM), most hits filed as cytotoxic;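 note: NT is the 2HG producing partner of a matched IDH1 knockdown line; nearly all actives have a fitted effect of over 55% in size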
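HT-1080-NT; 750 cells/well; 5% FBS RPMI; 48 h compound, 37 degrees C; CellTiter-Glo luminescence; curve fitting and curve-class assignment.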
Numbers stand for hits. Sampled rows, rich in hits. Any-hit rate of the full collection: about 19%. Unless noted, calls come from the whole dose curve; as a rule, active = well fitted curve in the direction sought with a large enough effect; inconclusive = small, poorly fitted or top-dose-only effect, or another doubt; inactive = no such curve, though single readings can be large; an effect the other way counts as inactive or inconclusive.

What do the screens show for `CCN(CC)C(=O)c1cn(CCC#N)nc1-c1ccc2ccccc2c1`?
TDP1 cell CPT: inactive; IL1B secr inh: inactive; HT1080 IDH1KD tx: inactive; TDP1 cell noCPT: inactive; HT1080-NT tox: inactive

How did N#CC1=C2SCC(O)(c3ccccc3)N2C(=O)CC1c1ccccc1F (stereo unspecified) do in these assays?
TDP1 cell CPT: 13µM; IL1B secr inh: inconclusive; HT1080 IDH1KD tx: 16.4µM; TDP1 cell noCPT: 8.2µM; HT1080-NT tox: inconclusive

Results for OC(COc1ccc(CNCc2cccnc2)cc1)CN1CCc2ccccc2C1 (stereo unspecified) ?
TDP1 cell CPT: inactive; IL1B secr inh: inactive; HT1080 IDH1KD tx: inactive; TDP1 cell noCPT: inconclusive; HT1080-NT tox: inactive

Results for CCc1ccc(CNC(=O)CSc2cc(=O)n(C)c3ccc(Cl)cc23)cc1 ?
TDP1 cell CPT: 23µM; TDP1 cell noCPT: 23µM

What do the screens show for `COc1cc2oc3ccccc3c2cc1N(CC(=O)N(C)C)S(=O)(=O)c1ccc(C)cc1`?
TDP1 cell CPT: inactive; IL1B secr inh: inactive; HT1080 IDH1KD tx: inactive; TDP1 cell noCPT: inactive; HT1080-NT tox: inactive

What do the screens show for `CC(=O)c1ccc(NC(=O)COc2ccccc2C(=O)Nc2ccccc2)cc1`?
TDP1 cell CPT: 11µM; IL1B secr inh: inactive; HT1080 IDH1KD tx: inactive; TDP1 cell noCPT: 11µM; HT1080-NT tox: inactive

Results for CC1(C)NC(=O)N(CCCCOc2ccc3ccccc3c2Cl)C1=O ?
TDP1 cell CPT: inconclusive; IL1B secr inh: inactive; HT1080 IDH1KD tx: 10µM; TDP1 cell noCPT: inactive; HT1080-NT tox: inconclusive

How did O=C(NCc1ccccc1)C1Cc2c(-c3cccc(F)c3)ccnc2O1 (stereo unspecified) do in these assays?
TDP1 cell CPT: 0.92µM; IL1B secr inh: inactive; HT1080 IDH1KD tx: 1.2µM; TDP1 cell noCPT: 0.92µM; HT1080-NT tox: inconclusive

Results for O=S(=O)(Cc1ncc(C(F)(F)F)cc1Cl)c1ccccc1 ?
TDP1 cell CPT: 23µM; IL1B secr inh: inactive; HT1080 IDH1KD tx: inconclusive; TDP1 cell noCPT: inconclusive; HT1080-NT tox: inactive

How did O=C(CCl)N1N=C(c2ccco2)CC1c1cccs1 (stereo unspecified) do in these assays?
TDP1 cell CPT: 2.1µM; IL1B secr inh: -105; HT1080 IDH1KD tx: 23µM; TDP1 cell noCPT: 1.8µM; HT1080-NT tox: inconclusive

What do the screens show for `Cc1nnc(Sc2nc3c(c(=O)[nH]c(=O)n3C)n2CCc2ccccc2)s1`?
TDP1 cell CPT: inactive; IL1B secr inh: inactive; HT1080 IDH1KD tx: inactive; TDP1 cell noCPT: inactive; HT1080-NT tox: inactive

Results for N[C@@H]1CCN(O)C1=O ?
TDP1 cell CPT: inactive; TDP1 cell noCPT: inactive

Results for Cc1ccc(S(=O)(=O)CCc2nnc(NC(=O)c3ccccn3)s2)cc1 ?
TDP1 cell CPT: inconclusive; IL1B secr inh: inactive; HT1080 IDH1KD tx: inactive; TDP1 cell noCPT: 21µM; HT1080-NT tox: inactive

What do the screens show for `O=S(=O)(Nc1cccc(-c2ccc(N3CCCCCC3)nn2)c1)c1ccc(C(F)(F)F)cc1`?
TDP1 cell CPT: inactive; IL1B secr inh: inactive; HT1080 IDH1KD tx: inactive; TDP1 cell noCPT: inactive; HT1080-NT tox: inactive

How did O=C(Nc1ccccc1)C(Cl)C(=O)c1ccccc1 (stereo unspecified) do in these assays?
TDP1 cell CPT: 6.51µM; IL1B secr inh: inconclusive; HT1080 IDH1KD tx: inactive; TDP1 cell noCPT: 8.2µM; HT1080-NT tox: inactive

How did O=C(COc1ccccc1Cl)NCc1ccncc1 do in these assays?
TDP1 cell CPT: inactive; IL1B secr inh: inactive; HT1080 IDH1KD tx: inactive; TDP1 cell noCPT: inactive; HT1080-NT tox: inactive

What do the screens show for `COCCCNCCCOc1ccc(Cl)cc1C(C)(C)C`?
TDP1 cell CPT: 11.6µM; IL1B secr inh: -89.2; HT1080 IDH1KD tx: 20.6µM; TDP1 cell noCPT: 18.4µM; HT1080-NT tox: inconclusive

What do the screens show for `O=C(C(=O)N1CCN(C(=O)OCc2ccccc2)CC1)c1cccnc1`?
TDP1 cell CPT: inactive; IL1B secr inh: inactive; HT1080 IDH1KD tx: inactive; TDP1 cell noCPT: inactive; HT1080-NT tox: inactive

What do the screens show for `CN(C)c1ccc(-c2nn3c(C4CCCCC4)nnc3s2)cc1`?
TDP1 cell CPT: 16µM; IL1B secr inh: inactive; HT1080 IDH1KD tx: inactive; TDP1 cell noCPT: 23µM; HT1080-NT tox: inactive

What do the screens show for `Cc1nc(C)c(C(=O)N/N=C/c2c[nH]c3ccccc23)s1`?
TDP1 cell CPT: inconclusive; IL1B secr inh: inactive; HT1080 IDH1KD tx: inactive; TDP1 cell noCPT: inconclusive; HT1080-NT tox: inactive
